Measured values reported in PubChem BioAssay AID841 (Emory University Molecular Libraries Screening Center, 2007).
Out of some 140,000 compounds screened, about 2,100 (1.5%) were called active. Cut-off read from the data, not from the text of the source: active = protection mostly above about 24% (no sharp cut-off); inactive = mostly below about 26%. For the sample, actives were picked, then their nearest neighbours and some compounds at random.

assay: compounds protecting cells from measles virus cytopathic effect, primary screen, measles RdRp inhibitor project, single point, MLSMR library, absorbance (AID 841); details: Measles virus-infected cells, CPE protection, at 4 µM, stronger effect = higher value

Question: With `Nc1nc(NC(=O)/C=C/c2ccccc2)nn1-c1ccccc1` as the molecule, how does the protection (pct of control) read?
Answer: The protection (pct of control) was 3.85% (inactive).

Question: For `Cc1ccc(N(C(=O)C(F)(F)F)C(C(=O)NC2CCCCC2)c2ccncc2)cc1C` (stereo unspecified), which protection (pct of control) is on record?
Answer: Its protection (pct of control) is 29.7% (inactive).

Question: Which protection (pct of control) does the source give for `C=CCn1c2ccccc2c2nnc(SCc3[nH]c(=O)[nH]c3C(=O)CCCCC(=O)OCC)nc21` here?
Answer: Its protection (pct of control) is 14.8% (inactive).

Question: With `CCc1c(C)sc(NC(=O)/C=C/c2ccc3c(c2)OCO3)c1C(=O)OC` as the molecule, how does the protection (pct of control) read?
Answer: The protection (pct of control) was 3.56% (inactive).

Question: With `COc1ccccc1-c1nnc(NC(=O)c2ccc3ncsc3c2)o1` as the molecule, how does the protection (pct of control) read?
Answer: The protection (pct of control) was 19.4% (inactive).

Question: With `O=C(Cc1ccc(-n2c(=O)[nH]c3ccccc3c2=O)cc1)N1CCN(c2cccc(Cl)c2)CC1` as the molecule, how does the protection (pct of control) read?
Answer: The protection (pct of control) was 2.23% (inactive).

Question: With `CCNc1ccc(C(=O)OCC(=O)N2c3ccccc3NC(=O)C2(C)C)cc1[N+](=O)[O-]` as the molecule, how does the protection (pct of control) read?
Answer: The protection (pct of control) was 5.03% (inactive).

Question: With `O=C(CN1CCOCC1)N1CCCc2c1c(=O)oc1ccc(OCc3ccccc3)cc21` as the molecule, how does the protection (pct of control) read?
Answer: The protection (pct of control) was 20.5% (active).

Question: Which protection (pct of control) does the source give for `CCCCCCCCCOC1OC(CO)C(O)C(O)C1NC(C)=O` (stereo unspecified) here?
Answer: The protection (pct of control) was 19.9% (inactive).

Question: Which protection (pct of control) does the source give for `COc1ccc(Oc2c(Cl)cnn(-c3ccccc3)c2=O)cc1` here?
Answer: Its protection (pct of control) is 42.2% (active).

Question: Which protection (pct of control) does the source give for `CC1=C(C(=O)Nc2cc(C)ccn2)C(c2cnn(C)c2)C2=C(CC(c3ccccc3)CC2=O)N1` (stereo unspecified) here?
Answer: The protection (pct of control) was 4.9% (inactive).

Question: For `CC(=O)c1sc2nc(SCC(=O)N3CCCCC3)[nH]c(=O)c2c1C`, which protection (pct of control) is on record?
Answer: Its protection (pct of control) is 61.4% (active).

Question: For `O=C(NCC1CCCO1)c1ccc2ccccc2n1` (stereo unspecified), which protection (pct of control) is on record?
Answer: Its protection (pct of control) is 9.11% (inactive).

Question: With `Cc1cc(Cl)ccc1OCCCC(=O)NCc1ccncc1` as the molecule, how does the protection (pct of control) read?
Answer: The protection (pct of control) was 6.27% (inactive).

Question: With `Cc1ccc(C)c(NC(=O)CSc2nnc(Cc3cccn3C)n2-c2ccc(F)cc2)c1` as the molecule, how does the protection (pct of control) read?
Answer: The protection (pct of control) was 21.3% (inactive).

Question: Which protection (pct of control) does the source give for `CCCSc1nc2c(c(=O)n(C)c(=O)n2C)n1Cc1ccc(C)cc1` here?
Answer: Its protection (pct of control) is 16.6% (inactive).

Question: Which protection (pct of control) does the source give for `Cc1ccccc1C(CC(=O)c1cccs1)C(C#N)C#N` (stereo unspecified) here?
Answer: Its protection (pct of control) is 1.36% (inactive).

Question: Which protection (pct of control) does the source give for `CCc1cccc(NC(=O)CCC(=O)O)c1` here?
Answer: The protection (pct of control) was 4.18% (inactive).

Question: For `Cc1cc(C)c(S(=O)(=O)c2ccccc2)c(OC(=O)c2c(F)cccc2Cl)n1`, which protection (pct of control) is on record?
Answer: The protection (pct of control) was 38.9% (active).

Question: For `O=C(CS(=O)(=O)Cc1ccccc1)Nc1cccnc1`, which protection (pct of control) is on record?
Answer: The protection (pct of control) was 20.4% (inactive).

Question: For `COc1cc(C2C(N3C(=O)c4ccccc4C3=O)C(=O)N2c2ccc(C)c(C)c2)cc(OC)c1OC` (stereo unspecified), which protection (pct of control) is on record?
Answer: The protection (pct of control) was 9.11% (inactive).

Question: For `Cc1ccc(C)c(OCC(=O)N2CCN(C(=O)c3ccco3)CC2)c1`, which protection (pct of control) is on record?
Answer: The protection (pct of control) was 10.9% (inactive).

Question: Which protection (pct of control) does the source give for `COC(=O)c1ccc(C(=O)OC)c(NC(=S)N2CCCCC2)c1` here?
Answer: The protection (pct of control) was 5.41% (inactive).

Question: With `Cc1cccc(Nc2nc3c(S(=O)(=O)c4ccccc4)nnn3c3ccccc23)c1C` as the molecule, how does the protection (pct of control) read?
Answer: Its protection (pct of control) is 4.8% (inactive).

Question: Which protection (pct of control) does the source give for `O=C(NNC1CC(=O)N(c2cccc(Cl)c2)C1=O)c1cccnc1` (stereo unspecified) here?
Answer: Its protection (pct of control) is 8.5% (inactive).

Question: Which protection (pct of control) does the source give for `CCCc1cc(=O)[nH]c(SCc2ccc(C#N)cc2)n1` here?
Answer: The protection (pct of control) was 2.18% (inactive).

Question: Which protection (pct of control) does the source give for `O=C(/C=C/c1cccc([N+](=O)[O-])c1)NCCSCc1ccco1` here?
Answer: The protection (pct of control) was 4% (inactive).

Question: For `CCN=C1S/C(=C\c2cc(Br)ccc2OCC(=O)OCC)C(=O)N1CC`, which protection (pct of control) is on record?
Answer: Its protection (pct of control) is 4.59% (inactive).

Question: For `COc1ccc(CN2C(=O)CC(Cc3ccc(C)cc3)C2=O)cc1OC` (stereo unspecified), which protection (pct of control) is on record?
Answer: The protection (pct of control) was 7.23% (inactive).

Question: For `COc1ccc(NC(=O)CN(Cc2ccccc2)S(C)(=O)=O)cc1OC`, which protection (pct of control) is on record?
Answer: The protection (pct of control) was 34.5% (inactive).

Question: With `CCN(CC)S(=O)(=O)c1cc([N+](=O)[O-])ccc1N=Nc1c(O)n(C)c2ccccc12` as the molecule, how does the protection (pct of control) read?
Answer: Its protection (pct of control) is 4.65% (inactive).

Question: With `O=C(/C=C/c1cnc2ccccc2n1)NC1CCCCCC1` as the molecule, how does the protection (pct of control) read?
Answer: The protection (pct of control) was 9.7% (inactive).

Question: With `O=S(=O)(c1ccc(F)cc1)N1CCN(C(=S)NCc2ccco2)CC1` as the molecule, how does the protection (pct of control) read?
Answer: Its protection (pct of control) is 18.5% (inactive).

Question: With `Cc1cccc(NC(=O)COc2ccc(Br)cc2C)n1` as the molecule, how does the protection (pct of control) read?
Answer: The protection (pct of control) was 6.52% (inactive).

Question: Which protection (pct of control) does the source give for `CCOc1ccc(S(=O)(=O)n2ccnc2)c2ccccc12` here?
Answer: The protection (pct of control) was 40.7% (active).

Question: Which protection (pct of control) does the source give for `Cc1nn(-c2ccccc2)c(Cl)c1/C=C/C(=O)c1ccc(O)cc1` here?
Answer: Its protection (pct of control) is 21.9% (inactive).

Question: For `O=C(Cn1c(=O)n(Cc2ccco2)c(=O)c2ccccc21)NCC1CCCO1` (stereo unspecified), which protection (pct of control) is on record?
Answer: Its protection (pct of control) is 42.5% (active).

Question: With `COc1ccc(NC(=O)CSc2nnc(-c3cccs3)n2Cc2ccco2)cc1OC` as the molecule, how does the protection (pct of control) read?
Answer: Its protection (pct of control) is 5.61% (inactive).

Question: Which protection (pct of control) does the source give for `CCOc1cc(C2C(C(=O)OC)=CN(C3CCCC3)C=C2C(=O)OC)cc(Br)c1O` here?
Answer: The protection (pct of control) was 8.51% (inactive).

Question: Which protection (pct of control) does the source give for `COC(=O)c1sc(NC(=O)c2csc3c2CCCC3)nc1C` here?
Answer: Its protection (pct of control) is 49.9% (active).

Question: For `CC(C)C(=O)Nc1ccc(C(=O)NNC(=O)c2cccs2)cc1`, which protection (pct of control) is on record?
Answer: Its protection (pct of control) is 6.3% (inactive).

Question: Which protection (pct of control) does the source give for `O=[N+]([O-])c1ccc(NCCCO)c(C(F)(F)F)c1` here?
Answer: The protection (pct of control) was 10.7% (inactive).

Question: For `O=C(N/N=C/c1ccc2c(c1)OCO2)c1ccc(Cn2cc([N+](=O)[O-])cn2)o1`, which protection (pct of control) is on record?
Answer: Its protection (pct of control) is 18.3% (inactive).

Question: With `CCNC(=S)N1CCN(C(=O)c2ccco2)CC1` as the molecule, how does the protection (pct of control) read?
Answer: Its protection (pct of control) is 9.63% (inactive).

Question: Which protection (pct of control) does the source give for `COc1ccc(C(F)(F)F)cc1N/C=C\c1nnnn1-c1ccc(C)cc1` here?
Answer: Its protection (pct of control) is 30.4% (active).

Question: For `CC(=C1C(=O)c2ccccc2C1=O)N1CCN(c2ccccn2)CC1`, which protection (pct of control) is on record?
Answer: Its protection (pct of control) is 4% (inactive).

Question: Which protection (pct of control) does the source give for `CCOCC(=O)Nc1sc2c(c1C(=O)OCC)CCCC2` here?
Answer: The protection (pct of control) was 7.18% (inactive).

Question: For `O=C(Nc1cccc(NC(=O)N2CCN(c3ccccc3)CC2)c1)N1CCN(c2ccccc2)CC1`, which protection (pct of control) is on record?
Answer: Its protection (pct of control) is 27.8% (inactive).

Question: With `CC(=O)Nc1cccc(NC(=O)c2c(-c3ccccc3)noc2C)c1` as the molecule, how does the protection (pct of control) read?
Answer: Its protection (pct of control) is 14.1% (inactive).

Question: For `CC(C)NC(=S)N1CCN(S(C)(=O)=O)CC1`, which protection (pct of control) is on record?
Answer: Its protection (pct of control) is 39.7% (inactive).

Question: With `CCCOC(=O)c1[nH]c2c(c1C)C(=O)CC(c1cc(OC)c(OC)c(OC)c1)C2` (stereo unspecified) as the molecule, how does the protection (pct of control) read?
Answer: Its protection (pct of control) is 2.5% (inactive).

Question: With `CCOC(=O)c1sc(NC(=O)CSc2ncccn2)c(C#N)c1C` as the molecule, how does the protection (pct of control) read?
Answer: The protection (pct of control) was 12.3% (inactive).

Question: With `Cc1cc(NC(=O)CSc2nnc(-c3ccc(Cl)s3)o2)no1` as the molecule, how does the protection (pct of control) read?
Answer: Its protection (pct of control) is 86.1% (active).

Question: For `CCOc1ccc(NC(=O)c2ccc(CSc3nnnn3C)cc2)cc1`, which protection (pct of control) is on record?
Answer: Its protection (pct of control) is 10.1% (inactive).

Question: For `N=C(N)SCc1cccc2ccccc12`, which protection (pct of control) is on record?
Answer: Its protection (pct of control) is 32.9% (inactive).

Question: For `Cc1cc(C)c(S(=O)(=O)N2C=CC(C(F)(F)F)=NCC2)c(C)c1`, which protection (pct of control) is on record?
Answer: The protection (pct of control) was 30.8% (active).

Question: Which protection (pct of control) does the source give for `CCOC(=O)c1c(NC(=O)Cn2nc(C(F)(F)F)cc2C)sc2c1CCC2` here?
Answer: Its protection (pct of control) is 20.5% (inactive).

Question: For `COC(=O)[C@H](C)[C@H]1C[C@]1(C)[C@H](NC(=O)OCc1ccccc1)c1ccccc1`, which protection (pct of control) is on record?
Answer: Its protection (pct of control) is 3.04% (inactive).

Question: Which protection (pct of control) does the source give for `Cc1ccc(NC(=O)CSCC(=O)NC2CCCCC2)cc1` here?
Answer: Its protection (pct of control) is 36.4% (inactive).

Question: With `N#CCSc1nc2c(c(=O)n1Cc1ccccc1)C1(CCCC1)Cc1ccccc1-2` as the molecule, how does the protection (pct of control) read?
Answer: Its protection (pct of control) is 1.58% (inactive).

Question: With `CCc1cccc(CC)c1NC(=O)COc1ccccc1C(=O)c1cc(C#N)c(=O)n(C2CCCCC2)c1` as the molecule, how does the protection (pct of control) read?
Answer: Its protection (pct of control) is 11.3% (inactive).
